From PubChem BioAssay

Test: small-molecule microarray binders of probe aDKK1, primary screen, biochemical, biotinylated probe, 635/667 nm fluorescence (AID 1099);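 also: score merges 667nm spot fluorescence with signal to noise across triplicate slides; reference of the scale not given here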
Conditions: higher = more signal

Row | Compound | composite z-score
1 | O=C(O)[C@H](Cc1ccccc1)n1cc(-c2ccccn2)nn1 | -0.22
2 | COC(=O)c1c(CC[C@@H](CO)NC(=O)N[C@H](Cn2cc(-c3ccccc3C)nn2)C(C)C)oc(C(C)=O)c1C(=O)OC | -0.177
3 | COc1ccc(NN2C(C(O)c3ccco3)C=CC3C(=O)N(C4CCCCC4)C(=O)C32)cc1 (stereo not given) | 0.456
4 | Cc1c(NC(=O)/C(C#N)=C/C=C/c2ccc(N(C)C)cc2)c(=O)n(-c2ccccc2)n1C | 0.735
5 | CN1C2C=C(CCCO)C(C3C(=O)N(C(N)=O)C(=O)C32)C1c1cccs1 (stereo not given) | 1.3
6 | CC(C)CNC(=O)[C@@]1(c2ccc([N+](=O)[O-])cc2)CC(=O)N(C2CCCCC2)[C@@H]1c1ccc(CO)cc1I | 0.349
7 | COCCOC(=O)N1C(=O)[C@@]2(c3cc(C#CC4(O)CCCCCC4)ccc31)[C@H](C(N)=O)[C@H]1C(=O)O[C@H](c3ccccc3)[C@H](c3ccccc3)N1[C@@H]2c1ccc(O)cc1 | -0.116
8 | COC(=O)[C@@]1(Cc2ccccc2)[C@H]2c3cc(C(=O)N4CCCC4)n(Cc4cc(F)cc5c4OCOC5)c3C[C@H]2CN1C(=O)c1ccccc1 | 0.513
9 | CCOC(=O)C[C@H]1[C@H](OC(=O)c2ccccc2-c2ccccc2)[C@@H](NC(=O)CC(C)C)c2cc(OCCCO)ccc2N1C(=O)c1ccc2ccccc2n1 | -0.0242
10 | C=CCN1Cc2ccccc2C[C@@]2(N=C(c3ccc(OCCCO)cc3)O[C@H]2c2ccccc2)C1=O | 0.189
11 | COCCOC(=O)N1C(=O)[C@@]2(c3cc(C#CC4(O)CCCCCC4)ccc31)[C@H](C(=O)N1CCCCCCC1)[C@H]1C(=O)O[C@H](c3ccccc3)[C@H](c3ccccc3)N1[C@@H]2c1ccc(OCCO)cc1 | 2.65
12 | CN1C(=O)C2C=CC(C(O)c3c(F)cccc3Cl)N(Nc3ccccc3)C2C1=O (stereo not given) | 0.308
13 | CCCC=C(CCC)[C@@H](NP(=O)(c1ccccc1)c1ccccc1)c1ccc(C(F)(F)F)cc1 | 0.578
14 | O=C1O[C@@H](c2ccccc2)[C@@H](c2ccccc2)N2[C@@H](c3ccc(O)cc3)[C@]3(C(=O)Nc4ccc(C#CCCO)cc43)[C@@H](C(=O)NC[C@H](O)c3ccccc3)[C@H]12 | -0.301
15 | CCN(CC)c1ccc(N2CC=CC34O[C@@H]5/C=C\CCC(C)OC(=O)C5[C@H]3C(=O)N(CCO)[C@@H]4C2=O)cc1 (stereo not given in full) | -0.18
16 | Cc1ccc(S[C@]2(C(=O)NCCN3CCOCC3)CC(=O)N(Cc3ccccc3C(F)(F)F)[C@@H]2c2ccc(CO)cc2I)cc1 | -0.102
17 | C=CCNC(=O)[C@@H]1[C@H]2C(=O)O[C@H](c3ccccc3)[C@H](c3ccccc3)N2[C@H](c2ccc(OCCO)cc2)[C@@]12C(=O)N(C(=O)OCCOC)c1ccc(C#CC3=CCCCC3)cc12 | 0.331
18 | COC(=O)[C@@]1(Cc2ccccc2)[C@H]2c3cc(C(=O)N4CCCC4)[nH]c3C[C@H]2CN1C(=O)c1ccccc1 | 0.865

Row | Compound | composite z-score
19 | C=CCOC(=O)[C@@H]1[C@H]2C(=O)O[C@H](c3ccccc3)[C@H](c3ccccc3)N2[C@H](c2ccc(OCCOC(=O)[C@H]3C[C@H]4C(=O)N[C@@H](CCCC[N+](C)(C)C)C(=O)N4[C@H]3c3ccc(O)cc3)cc2)[C@@]12C(=O)Nc1ccc(I)cc12 | -0.144
20 | COc1c(C)cc(-c2cc3c(c(Cc4ccccc4)n2)[Si](C(C)C)(C(C)C)OC3)cc1C | -0.0724
21 | COCCOC(=O)N1C(=O)[C@@]2(c3cc(C#CC4(O)CCCCCC4)ccc31)[C@H](c1ccccc1OCCO)N1[C@H](c3ccccc3)[C@H](c3ccccc3)OC(=O)[C@H]1[C@@H]2C(N)=O | 0.255
22 | CC(C)C(O)C1C=CC2C(=O)N(C)C(=O)C2N1Nc1ccccc1 (stereo not given) | 1.36
23 | CC(=O)N1Cc2ccccc2C[C@]2(N=C(c3ccc(OCCCO)cc3)O[C@@H]2c2ccccc2)C1=O | 0.835
24 | CCOC(=O)[C@@H]1[C@@H]2C(=O)N(CC)C(=O)[C@@H]2C[C@@H]1Sc1ccccc1 | 0.19
25 | O=C1OCCC=C[C@H]2OC34C=CCN(c5ccc(Cl)cc5)C(=O)[C@H]3N(CCCCCO)C(=O)[C@@H]4C12 (stereo not given in full) | -0.0263
26 | COc1ccc(CCNC(=O)[C@@]2(Sc3ccc(C)cc3)CC(=O)N(Cc3cc(C(F)(F)F)cc(C(F)(F)F)c3)[C@@H]2c2ccc(CO)cc2I)cc1 | 0.277
27 | COC(=O)[C@@]1(Cc2ccc(OC)cc2)[C@H]2c3cc(C(=O)N4CCCC4)n(CCc4cc5ccccc5[nH]4)c3C[C@H]2CN1C(=O)c1ccccc1 | 1.64
28 | COc1ccc(NN2C(C(O)c3ccccn3)C=CC3C(=O)N(C4CCCCC4)C(=O)C32)cc1 (stereo not given) | 0.2
29 | CN(C)CCCCNC(=O)[C@H]1C[C@H]2C(=O)N[C@@H](CCCCN(C)C)C(=O)N2[C@H]1c1cccc(OCCO)c1 | -0.199
30 | CC(C)(C)OC(=O)CC[C@]1(C(=O)O)N=C(c2ccc(OCCCO)cc2)O[C@H]1c1ccccc1 | 0.191
31 | COCCOC(=O)N1C(=O)[C@@]2(c3cc(C#Cc4ccc(OC)cc4)ccc31)[C@H](C(=O)NC[C@H](O)c1ccccc1)[C@H]1C(=O)O[C@H](c3ccccc3)[C@H](c3ccccc3)N1[C@@H]2c1ccc(O)cc1 | 0.139
32 | C[C@]1(C(=O)NC2CC2)c2ccccc2C(=O)N(Cc2ccc(OC(F)(F)F)cc2)[C@H]1c1ccc(CO)cc1 | -0.0414
33 | C=CC[C@@]1(C(=O)O)N=C(c2ccc(OCCCO)cc2)O[C@@H]1c1ccccc1 | -0.2
34 | COC(=O)C1(Cc2ccccc2)C=C2C(=C(C(C)C)C(=O)C2C)CN1 (stereo not given) | 1.34
35 | COc1ccc(C#Cc2ccc3c(c2)[C@]2(C(=O)N3)[C@H](C(=O)N3CCc4cc(OC)c(OC)cc4C3)[C@H]3C(=O)O[C@H](c4ccccc4)[C@H](c4ccccc4)N3[C@@H]2c2ccc(O)cc2)cc1 | -0.29
